Holding throughout (assay): yeast three-hybrid, YBZ-1, SC-Leu-His + 0.5 mM 3-AT, 4 days
Common to all, as to conditions: tags: N-Gal4 AD-HA kept; label: inside an RPR1-promoter hybrid RNA with tandem MS2 sites; ssRNA

One assay has as its target PUM1 PUF domain R7-KSV (Homo sapiens, UniProt Q14671 828-1176, S1079K;N1080S;E1083V). The gist of the method:
(§1)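 The interaction score is the log change in variant frequency from input to selection. Scores were computed in log2 with a pseudocount of 1 for absent variants, using Illumina sequencing of PCR-amplified repeat regions. The input came from four days on SC-Leu and the selection from four days on SC-Leu-His + 0.5 mM 3-AT. The cells were strain YBZ-1 (LexA–MS2 coat fusion, HIS3 reporter) co-expressing Pumilio-1 PUF domain libraries and matching RNA elements from a centromeric plasmid.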

Another assay has as its target PUM1 PUF domain R8-IHR (Homo sapiens, UniProt Q14671 828-1176, N1122I;Y1123H;Q1126R). The gist of the method:
as §1

A further assay has as its target PUM1 PUF domain R5-RFV (Homo sapiens, UniProt Q14671 828-1176, C1007R;R1008F;Q1011V). The gist of the method:
as §1

The next assay concerns the target PUM1 PUF domain R5-QQC (Homo sapiens, UniProt Q14671 828-1176, C1007Q;R1008Q;Q1011C). In outline:
as §1

The next assay concerns the target PUM1 PUF domain R5-QHE (Homo sapiens, UniProt Q14671 828-1176, C1007Q;R1008H;Q1011E). The gist of the method:
as §1

The target of another assay is PUM1 PUF domain R2-SWG (Homo sapiens, UniProt Q14671 828-1176, N899S;Y900W;Q903G). In outline: as §1
A further assay concerns the target PUM1 PUF domain R4-NNA (Homo sapiens, UniProt Q14671 828-1176, H972N;Q975A). In outline: as §1
The target of the next assay is PUM1 PUF domain R4-CPV (Homo sapiens, UniProt Q14671 828-1176, N971C;H972P;Q975V). The gist of the method: as §1
Another assay deals with PUM1 PUF domain R3-TYF (Homo sapiens, UniProt Q14671 828-1176, C935T;R936Y;Q939F). In outline: as §1
The target in the next assay is PUM1 PUF domain R5-EYR (Homo sapiens, UniProt Q14671 828-1176, C1007E;R1008Y;Q1011R). In outline:
as §1

For another assay, the target named is PUM1 PUF domain R3-MWH (Homo sapiens, UniProt Q14671 828-1176, C935M;R936W;Q939H). In outline: as §1
In the next assay the target is PUM1 PUF domain R3-SRR (Homo sapiens, UniProt Q14671 828-1176, C935S;Q939R). The gist of the method:
as §1

In a further assay the target is PUM1 PUF domain R5-ISR (Homo sapiens, UniProt Q14671 828-1176, C1007I;R1008S;Q1011R). In outline:
as §1

A further assay deals with T1, PUM1 PUF domain R6-FHS (Homo sapiens, UniProt Q14671 828-1176, N1043F;Y1044H;Q1047S).
T1 sequence: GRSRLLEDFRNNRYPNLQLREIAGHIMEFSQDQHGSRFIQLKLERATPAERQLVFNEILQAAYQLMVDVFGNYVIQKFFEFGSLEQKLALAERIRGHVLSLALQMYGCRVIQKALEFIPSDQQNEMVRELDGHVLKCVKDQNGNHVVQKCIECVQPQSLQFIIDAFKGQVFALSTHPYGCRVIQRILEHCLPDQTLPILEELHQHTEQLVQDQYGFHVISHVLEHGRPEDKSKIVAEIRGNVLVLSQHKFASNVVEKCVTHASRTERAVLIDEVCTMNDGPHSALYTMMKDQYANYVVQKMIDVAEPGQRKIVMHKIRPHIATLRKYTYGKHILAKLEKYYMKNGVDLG
In outline: as §1

The target of a further assay is PUM1 PUF domain R5-NQR (Homo sapiens, UniProt Q14671 828-1176, C1007N;R1008Q;Q1011R). The gist of the method: as §1
Another assay concerns the target PUM1 PUF domain R5-FNL (Homo sapiens, UniProt Q14671 828-1176, C1007F;R1008N;Q1011L). The gist of the method:
as §1

Regarding “GGCUAGAACUAGUGGAUCCCCCGGCGCCCGGCGGCUCGAGCCCGGGUAAGUUUAAAUAGUCUGCAUGCCGCCGGGCGCCAUGCCUGCAGGUCGACUCUAGAAAACAUG”, the binding signal with PUM1 PUF domain R7-KSV was 3.22 log2 enrichment (interaction score).
On to “GGCUAGAACUAGUGGAUCCCCCGGCGCCCGGCGGCUCGAGCCCGGGUAAGCGUAAAUAGUCUGCAUGCCGCCGGGCGCCAUGCCUGCAGGUCGACUCUAGAAAACAUG”, for which the binding signal with PUM1 PUF domain R8-IHR was 4.48 log2 enrichment (interaction score).
Turning to “GGCUAGAACUAGUGGAUCCCCCGGCGCCCGGCGGCUCGAGCCCGGGUAAGUGUGAAUAGUCUGCAUGCCGCCGGGCGCCAUGCCUGCAGGUCGACUCUAGAAAACAUG”, the binding signal is 1.88 log2 enrichment (interaction score) with PUM1 PUF domain R5-RFV, 4.46 log2 enrichment (interaction score) with PUM1 PUF domain R5-QQC and 3.04 log2 enrichment (interaction score) in the assay with PUM1 PUF domain R5-QHE.
Turning to “GGCUAGAACUAGUGGAUCCCCCGGCGCCCGGCGGCUCGAGCCCGGGUAAGUGUAAAAAGUCUGCAUGCCGCCGGGCGCCAUGCCUGCAGGUCGACUCUAGAAAACAUG”, the binding signal with PUM1 PUF domain R2-SWG was 3.09 log2 enrichment (interaction score).
In the case of “GGCUAGAACUAGUGGAUCCCCCGGCGCCCGGCGGCUCGAGCCCGGGUAAGUGUAUAUAGUCUGCAUGCCGCCGGGCGCCAUGCCUGCAGGUCGACUCUAGAAAACAUG”, the results for the binding signal in the assay with PUM1 PUF domain R4-NNA and with PUM1 PUF domain R4-CPV were 4.34 log2 enrichment (interaction score) and 2.93 log2 enrichment (interaction score), respectively.
In the case of “GGCUAGAACUAGUGGAUCCCCCGGCGCCCGGCGGCUCGAGCCCGGGUAAGUGUAAAUAGUCUGCAUGCCGCCGGGCGCCAUGCCUGCAGGUCGACUCUAGAAAACAUG”, the binding signal in the assay with PUM1 PUF domain R3-TYF is 6.49 log2 enrichment (interaction score); in the assay with PUM1 PUF domain R5-RFV, 2.29 log2 enrichment (interaction score); in the assay with PUM1 PUF domain R4-NNA, 2.12 log2 enrichment (interaction score); in the assay with PUM1 PUF domain R5-EYR, 5.2 log2 enrichment (interaction score); with PUM1 PUF domain R3-MWH it was 2.6 log2 enrichment (interaction score); with PUM1 PUF domain R3-SRR, 0.87 log2 enrichment (interaction score). Besides, the binding signal in the assay with PUM1 PUF domain R4-CPV was 1.1 log2 enrichment (interaction score); with PUM1 PUF domain R5-ISR, 1.4 log2 enrichment (interaction score); in the assay with PUM1 PUF domain R6-FHS, 4.18 log2 enrichment (interaction score); with PUM1 PUF domain R8-IHR, 3.28 log2 enrichment (interaction score).
On to “GGCUAGAACUAGUGGAUCCCCCGGCGCCCGGCGGCUCGAGCCCGGGUAAGUGUUAAUAGUCUGCAUGCCGCCGGGCGCCAUGCCUGCAGGUCGACUCUAGAAAACAUG”, for which the binding signal with PUM1 PUF domain R5-NQR was 4.88 log2 enrichment (interaction score); in the assay with PUM1 PUF domain R5-FNL, 3.47 log2 enrichment (interaction score); with PUM1 PUF domain R5-RFV it was 4.04 log2 enrichment (interaction score).

For the origin of these results see article PMC8384837, “Expanding the binding specificity for RNA recognition by a PUF domain”.
